Assay [1] addresses T1, Inhibitor of nuclear factor kappa-B kinase subunit epsilon (Homo sapiens) (UniProt Q14164).
T1 sequence (whole entry): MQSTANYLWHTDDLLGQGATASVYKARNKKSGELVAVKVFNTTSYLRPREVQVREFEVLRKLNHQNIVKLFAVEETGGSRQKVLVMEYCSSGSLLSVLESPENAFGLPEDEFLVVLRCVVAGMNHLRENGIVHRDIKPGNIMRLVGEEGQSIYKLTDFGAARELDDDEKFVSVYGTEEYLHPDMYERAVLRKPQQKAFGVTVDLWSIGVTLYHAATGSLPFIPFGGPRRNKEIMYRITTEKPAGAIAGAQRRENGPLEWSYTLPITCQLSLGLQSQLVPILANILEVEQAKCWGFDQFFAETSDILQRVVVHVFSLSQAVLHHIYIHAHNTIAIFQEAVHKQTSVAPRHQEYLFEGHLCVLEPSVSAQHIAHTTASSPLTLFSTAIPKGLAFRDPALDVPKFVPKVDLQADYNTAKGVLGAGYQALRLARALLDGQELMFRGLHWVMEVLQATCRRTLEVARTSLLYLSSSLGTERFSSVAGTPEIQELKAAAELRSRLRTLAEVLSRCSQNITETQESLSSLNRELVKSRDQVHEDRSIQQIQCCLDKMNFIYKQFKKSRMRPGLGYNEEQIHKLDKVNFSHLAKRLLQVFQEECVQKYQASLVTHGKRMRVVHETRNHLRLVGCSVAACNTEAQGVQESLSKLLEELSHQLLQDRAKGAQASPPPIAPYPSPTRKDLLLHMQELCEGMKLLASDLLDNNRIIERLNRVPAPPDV
The note with it: at 1 µM.

In assay [2] the target is T2, Serine/threonine-protein kinase Nek1 (Homo sapiens) (UniProt Q96PY6).
T2 sequence (whole entry): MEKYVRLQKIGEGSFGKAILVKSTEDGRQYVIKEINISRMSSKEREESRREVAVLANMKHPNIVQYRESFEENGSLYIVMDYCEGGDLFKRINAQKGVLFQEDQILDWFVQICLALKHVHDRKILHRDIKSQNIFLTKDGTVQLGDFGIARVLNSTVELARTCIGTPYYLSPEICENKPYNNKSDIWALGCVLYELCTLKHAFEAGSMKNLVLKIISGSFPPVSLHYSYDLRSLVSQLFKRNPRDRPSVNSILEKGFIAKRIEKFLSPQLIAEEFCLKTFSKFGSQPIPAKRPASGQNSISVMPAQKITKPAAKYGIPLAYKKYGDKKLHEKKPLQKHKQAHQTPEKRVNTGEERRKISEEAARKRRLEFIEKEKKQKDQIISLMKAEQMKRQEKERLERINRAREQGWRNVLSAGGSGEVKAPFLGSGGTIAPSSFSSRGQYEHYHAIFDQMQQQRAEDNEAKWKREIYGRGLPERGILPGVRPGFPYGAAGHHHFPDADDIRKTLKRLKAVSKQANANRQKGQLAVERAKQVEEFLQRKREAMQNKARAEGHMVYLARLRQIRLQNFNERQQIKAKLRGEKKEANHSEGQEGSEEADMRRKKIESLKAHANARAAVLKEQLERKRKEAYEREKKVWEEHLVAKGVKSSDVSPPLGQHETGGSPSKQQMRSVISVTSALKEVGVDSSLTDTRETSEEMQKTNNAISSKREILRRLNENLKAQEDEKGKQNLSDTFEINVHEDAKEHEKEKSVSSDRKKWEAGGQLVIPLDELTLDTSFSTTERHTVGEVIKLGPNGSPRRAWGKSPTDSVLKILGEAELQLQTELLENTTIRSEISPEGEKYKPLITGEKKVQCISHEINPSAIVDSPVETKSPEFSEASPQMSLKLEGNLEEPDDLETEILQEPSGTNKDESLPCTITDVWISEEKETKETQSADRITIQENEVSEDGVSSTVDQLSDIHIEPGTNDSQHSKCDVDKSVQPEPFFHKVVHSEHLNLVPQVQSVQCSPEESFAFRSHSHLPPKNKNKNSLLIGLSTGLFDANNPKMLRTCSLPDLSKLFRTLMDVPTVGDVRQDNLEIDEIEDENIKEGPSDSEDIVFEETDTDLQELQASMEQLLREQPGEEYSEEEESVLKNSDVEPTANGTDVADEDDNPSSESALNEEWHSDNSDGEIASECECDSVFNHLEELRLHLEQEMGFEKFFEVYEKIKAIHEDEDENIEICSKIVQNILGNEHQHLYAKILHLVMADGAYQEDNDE
The settings on record: at 0.1 µM.

Assay [3] deals with T2, Serine/threonine-protein kinase Nek1 (Homo sapiens). The note with it: at 1 µM.
Assay [4] deals with T3, Serine/threonine-protein kinase Nek2 (Homo sapiens) (UniProt P51955).
T3 sequence (whole entry): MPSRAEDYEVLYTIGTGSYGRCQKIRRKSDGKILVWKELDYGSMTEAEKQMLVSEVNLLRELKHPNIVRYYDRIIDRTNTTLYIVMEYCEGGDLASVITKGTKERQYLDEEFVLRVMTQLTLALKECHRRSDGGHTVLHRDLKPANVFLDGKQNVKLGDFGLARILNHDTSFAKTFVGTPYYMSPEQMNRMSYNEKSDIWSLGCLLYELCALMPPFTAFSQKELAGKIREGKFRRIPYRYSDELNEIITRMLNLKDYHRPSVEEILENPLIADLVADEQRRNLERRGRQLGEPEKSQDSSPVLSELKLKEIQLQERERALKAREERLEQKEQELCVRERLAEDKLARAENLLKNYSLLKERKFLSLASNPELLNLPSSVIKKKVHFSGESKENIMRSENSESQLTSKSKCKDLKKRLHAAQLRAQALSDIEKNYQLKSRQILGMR
The note with it: at 0.1 µM.

Assay [5] deals with T3, Serine/threonine-protein kinase Nek2 (Homo sapiens). The settings on record: at 1 µM.
Assay [6] concerns the target Serine/threonine-protein kinase Nek6 (Homo sapiens) (UniProt Q9HC98). The note with it: at 0.1 µM.
For assay [7] the target is unchanged. The settings on record: at 1 µM.
Assay [8] has as its target Serine/threonine-protein kinase Nek7 (Homo sapiens) (UniProt Q8TDX7). The note with it: at 0.1 µM.
For assay [9] the target is unchanged. The note with it: at 1 µM.
The target in assay [10] is T4, Serine/threonine-protein kinase Nek9 (Homo sapiens) (UniProt Q8TD19).
T4 sequence (whole entry): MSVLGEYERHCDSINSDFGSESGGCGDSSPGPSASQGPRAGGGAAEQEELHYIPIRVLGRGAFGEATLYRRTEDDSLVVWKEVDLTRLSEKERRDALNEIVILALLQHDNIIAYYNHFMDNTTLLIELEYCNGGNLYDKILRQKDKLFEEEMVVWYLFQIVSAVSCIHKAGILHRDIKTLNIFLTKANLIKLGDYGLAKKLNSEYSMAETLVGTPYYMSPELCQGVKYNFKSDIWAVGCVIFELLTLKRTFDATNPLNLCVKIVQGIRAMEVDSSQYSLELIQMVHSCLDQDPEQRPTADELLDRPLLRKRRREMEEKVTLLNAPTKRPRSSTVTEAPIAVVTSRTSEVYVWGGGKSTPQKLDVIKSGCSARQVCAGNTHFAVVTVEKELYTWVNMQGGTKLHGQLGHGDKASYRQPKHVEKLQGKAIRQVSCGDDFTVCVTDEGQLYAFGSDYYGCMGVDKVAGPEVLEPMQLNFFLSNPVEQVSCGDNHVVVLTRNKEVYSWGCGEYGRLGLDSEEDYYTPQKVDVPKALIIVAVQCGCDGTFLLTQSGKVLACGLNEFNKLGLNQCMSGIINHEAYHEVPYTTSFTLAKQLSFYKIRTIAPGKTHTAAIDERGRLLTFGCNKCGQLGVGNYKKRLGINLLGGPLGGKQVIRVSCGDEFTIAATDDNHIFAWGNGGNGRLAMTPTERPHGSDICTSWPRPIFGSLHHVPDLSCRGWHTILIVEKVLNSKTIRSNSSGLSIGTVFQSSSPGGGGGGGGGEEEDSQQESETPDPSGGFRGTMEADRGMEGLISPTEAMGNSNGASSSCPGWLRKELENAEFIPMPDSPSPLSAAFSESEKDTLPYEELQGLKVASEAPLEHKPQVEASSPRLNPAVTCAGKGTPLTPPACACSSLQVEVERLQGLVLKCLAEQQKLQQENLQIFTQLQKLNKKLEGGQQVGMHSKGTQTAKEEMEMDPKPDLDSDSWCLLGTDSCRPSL
The settings on record: at 0.1 µM.

For assay [11], the target named is T4, Serine/threonine-protein kinase Nek9 (Homo sapiens). The note with it: at 1 µM.
The target of assay [12] is Serine/threonine-protein kinase PLK1 (Homo sapiens) (UniProt P53350). The settings on record: at 0.1 µM.
Serine/threonine-protein kinase PLK1 (Homo sapiens), sequence (P53350 whole entry): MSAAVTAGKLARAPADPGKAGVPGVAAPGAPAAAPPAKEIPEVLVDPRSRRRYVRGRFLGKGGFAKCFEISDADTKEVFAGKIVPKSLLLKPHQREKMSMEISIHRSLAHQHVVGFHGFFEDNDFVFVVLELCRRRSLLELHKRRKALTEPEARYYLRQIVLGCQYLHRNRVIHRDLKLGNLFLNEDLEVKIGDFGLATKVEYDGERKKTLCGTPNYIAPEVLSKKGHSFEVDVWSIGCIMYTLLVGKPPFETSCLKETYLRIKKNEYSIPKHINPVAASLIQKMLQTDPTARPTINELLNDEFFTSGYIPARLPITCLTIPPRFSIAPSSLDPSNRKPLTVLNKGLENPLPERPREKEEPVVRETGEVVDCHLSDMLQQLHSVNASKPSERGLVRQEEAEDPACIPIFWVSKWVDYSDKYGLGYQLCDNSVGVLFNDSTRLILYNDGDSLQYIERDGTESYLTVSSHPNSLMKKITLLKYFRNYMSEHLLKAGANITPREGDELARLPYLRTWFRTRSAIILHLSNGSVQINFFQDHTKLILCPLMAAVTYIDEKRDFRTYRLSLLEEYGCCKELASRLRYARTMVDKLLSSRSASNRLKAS
Assay [13] has the same target. The note with it: at 1 µM.
In assay [14] the target is T5, Dual specificity protein kinase TTK (Homo sapiens) (UniProt P33981).
T5 sequence (whole entry): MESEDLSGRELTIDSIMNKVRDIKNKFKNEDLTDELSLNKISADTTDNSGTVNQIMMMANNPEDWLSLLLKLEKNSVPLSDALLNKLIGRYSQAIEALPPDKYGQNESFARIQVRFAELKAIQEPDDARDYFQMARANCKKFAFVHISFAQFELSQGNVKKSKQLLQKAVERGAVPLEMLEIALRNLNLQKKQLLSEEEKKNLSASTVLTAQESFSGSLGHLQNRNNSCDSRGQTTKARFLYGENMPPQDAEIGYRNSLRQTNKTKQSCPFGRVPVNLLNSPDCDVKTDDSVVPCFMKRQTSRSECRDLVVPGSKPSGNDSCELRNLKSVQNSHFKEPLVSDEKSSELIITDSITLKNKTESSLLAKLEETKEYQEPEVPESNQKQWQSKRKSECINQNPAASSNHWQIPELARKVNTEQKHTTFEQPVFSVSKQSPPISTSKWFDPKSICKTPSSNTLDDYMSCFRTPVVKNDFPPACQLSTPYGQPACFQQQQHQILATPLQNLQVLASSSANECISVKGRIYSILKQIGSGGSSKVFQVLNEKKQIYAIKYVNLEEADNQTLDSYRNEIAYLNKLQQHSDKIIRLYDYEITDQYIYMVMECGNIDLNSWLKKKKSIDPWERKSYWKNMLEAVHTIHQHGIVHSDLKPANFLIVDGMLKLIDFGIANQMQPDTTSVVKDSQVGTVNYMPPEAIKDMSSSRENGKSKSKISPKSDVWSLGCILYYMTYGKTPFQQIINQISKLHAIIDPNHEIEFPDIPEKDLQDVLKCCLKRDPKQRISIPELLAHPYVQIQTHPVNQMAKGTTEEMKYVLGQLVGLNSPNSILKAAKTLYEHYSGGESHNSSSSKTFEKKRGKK
The note with it: at 0.1 µM.

The test system of assay [15] is T6, Receptor-type tyrosine-protein kinase FLT3 (Homo sapiens), P36888 [D835Y].
T6 sequence (whole entry): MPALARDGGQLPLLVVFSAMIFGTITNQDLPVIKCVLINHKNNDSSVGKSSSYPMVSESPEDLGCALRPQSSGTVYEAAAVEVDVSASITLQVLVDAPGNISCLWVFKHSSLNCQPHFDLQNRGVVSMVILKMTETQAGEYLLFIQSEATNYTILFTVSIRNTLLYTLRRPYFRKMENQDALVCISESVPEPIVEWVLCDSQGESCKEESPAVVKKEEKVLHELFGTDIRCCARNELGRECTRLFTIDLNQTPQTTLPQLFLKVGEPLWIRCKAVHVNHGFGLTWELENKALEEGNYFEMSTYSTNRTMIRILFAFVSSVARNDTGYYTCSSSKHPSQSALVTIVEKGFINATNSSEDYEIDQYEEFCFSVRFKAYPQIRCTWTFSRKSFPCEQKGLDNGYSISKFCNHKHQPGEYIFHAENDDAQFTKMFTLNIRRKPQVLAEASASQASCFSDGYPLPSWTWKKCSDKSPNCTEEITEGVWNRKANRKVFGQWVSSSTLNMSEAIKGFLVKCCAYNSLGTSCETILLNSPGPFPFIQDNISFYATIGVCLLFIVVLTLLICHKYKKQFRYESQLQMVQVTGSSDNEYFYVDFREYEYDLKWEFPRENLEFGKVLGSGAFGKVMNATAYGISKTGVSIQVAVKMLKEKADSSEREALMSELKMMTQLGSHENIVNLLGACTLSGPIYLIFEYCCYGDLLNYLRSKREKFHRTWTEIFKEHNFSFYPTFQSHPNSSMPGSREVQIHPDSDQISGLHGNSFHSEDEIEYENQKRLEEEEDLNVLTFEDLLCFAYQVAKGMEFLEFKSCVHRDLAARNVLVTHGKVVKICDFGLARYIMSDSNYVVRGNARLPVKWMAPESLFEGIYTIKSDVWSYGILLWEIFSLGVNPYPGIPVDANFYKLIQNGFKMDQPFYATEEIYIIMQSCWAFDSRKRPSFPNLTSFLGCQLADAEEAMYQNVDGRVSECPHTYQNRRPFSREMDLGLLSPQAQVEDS
The settings on record: at 1 µM.

Assay [16] deals with Vascular endothelial growth factor receptor 3 (Homo sapiens) (UniProt P35916). The note with it: at 0.1 µM.
Vascular endothelial growth factor receptor 3 (Homo sapiens), sequence (P35916 whole entry): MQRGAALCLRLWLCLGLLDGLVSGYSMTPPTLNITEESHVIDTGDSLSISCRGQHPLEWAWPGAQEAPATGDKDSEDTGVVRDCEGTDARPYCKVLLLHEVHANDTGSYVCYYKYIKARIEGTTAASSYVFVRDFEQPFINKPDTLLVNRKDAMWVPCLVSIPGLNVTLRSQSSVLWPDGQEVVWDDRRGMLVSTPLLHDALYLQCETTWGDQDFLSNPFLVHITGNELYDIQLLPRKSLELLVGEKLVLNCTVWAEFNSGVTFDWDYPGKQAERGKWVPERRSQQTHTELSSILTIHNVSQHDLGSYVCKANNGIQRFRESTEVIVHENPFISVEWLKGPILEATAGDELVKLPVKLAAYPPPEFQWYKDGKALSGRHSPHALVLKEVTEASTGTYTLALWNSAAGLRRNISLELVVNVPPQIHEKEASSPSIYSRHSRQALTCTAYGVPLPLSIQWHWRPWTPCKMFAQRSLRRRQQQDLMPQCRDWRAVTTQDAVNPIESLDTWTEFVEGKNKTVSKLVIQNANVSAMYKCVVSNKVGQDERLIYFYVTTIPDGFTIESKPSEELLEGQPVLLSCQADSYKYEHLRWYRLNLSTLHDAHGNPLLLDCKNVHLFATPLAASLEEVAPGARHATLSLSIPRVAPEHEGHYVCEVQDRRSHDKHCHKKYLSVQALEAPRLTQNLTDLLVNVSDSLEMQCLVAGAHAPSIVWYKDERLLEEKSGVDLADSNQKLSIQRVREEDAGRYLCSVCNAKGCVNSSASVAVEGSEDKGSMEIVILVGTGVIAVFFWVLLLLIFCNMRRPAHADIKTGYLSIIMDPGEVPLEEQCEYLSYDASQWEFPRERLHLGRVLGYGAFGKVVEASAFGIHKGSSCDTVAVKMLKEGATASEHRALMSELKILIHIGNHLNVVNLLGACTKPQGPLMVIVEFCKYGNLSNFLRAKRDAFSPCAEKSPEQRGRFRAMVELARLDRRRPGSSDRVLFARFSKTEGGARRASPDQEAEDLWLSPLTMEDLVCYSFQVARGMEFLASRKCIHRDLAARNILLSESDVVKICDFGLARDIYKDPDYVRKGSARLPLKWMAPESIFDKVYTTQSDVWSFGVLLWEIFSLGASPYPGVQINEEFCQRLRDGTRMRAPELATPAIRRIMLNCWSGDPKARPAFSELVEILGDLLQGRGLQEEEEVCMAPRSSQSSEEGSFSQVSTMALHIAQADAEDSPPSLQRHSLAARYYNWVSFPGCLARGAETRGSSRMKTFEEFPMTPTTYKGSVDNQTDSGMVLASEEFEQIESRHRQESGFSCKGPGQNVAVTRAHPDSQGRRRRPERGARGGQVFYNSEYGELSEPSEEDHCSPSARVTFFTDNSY
Assay [17] shares this target. The settings on record: at 1 µM.
For assay [18], the target named is Macrophage colony-stimulating factor 1 receptor (Homo sapiens) (UniProt P07333). The settings on record: at 0.1 µM.
Macrophage colony-stimulating factor 1 receptor (Homo sapiens), sequence (P07333 whole entry): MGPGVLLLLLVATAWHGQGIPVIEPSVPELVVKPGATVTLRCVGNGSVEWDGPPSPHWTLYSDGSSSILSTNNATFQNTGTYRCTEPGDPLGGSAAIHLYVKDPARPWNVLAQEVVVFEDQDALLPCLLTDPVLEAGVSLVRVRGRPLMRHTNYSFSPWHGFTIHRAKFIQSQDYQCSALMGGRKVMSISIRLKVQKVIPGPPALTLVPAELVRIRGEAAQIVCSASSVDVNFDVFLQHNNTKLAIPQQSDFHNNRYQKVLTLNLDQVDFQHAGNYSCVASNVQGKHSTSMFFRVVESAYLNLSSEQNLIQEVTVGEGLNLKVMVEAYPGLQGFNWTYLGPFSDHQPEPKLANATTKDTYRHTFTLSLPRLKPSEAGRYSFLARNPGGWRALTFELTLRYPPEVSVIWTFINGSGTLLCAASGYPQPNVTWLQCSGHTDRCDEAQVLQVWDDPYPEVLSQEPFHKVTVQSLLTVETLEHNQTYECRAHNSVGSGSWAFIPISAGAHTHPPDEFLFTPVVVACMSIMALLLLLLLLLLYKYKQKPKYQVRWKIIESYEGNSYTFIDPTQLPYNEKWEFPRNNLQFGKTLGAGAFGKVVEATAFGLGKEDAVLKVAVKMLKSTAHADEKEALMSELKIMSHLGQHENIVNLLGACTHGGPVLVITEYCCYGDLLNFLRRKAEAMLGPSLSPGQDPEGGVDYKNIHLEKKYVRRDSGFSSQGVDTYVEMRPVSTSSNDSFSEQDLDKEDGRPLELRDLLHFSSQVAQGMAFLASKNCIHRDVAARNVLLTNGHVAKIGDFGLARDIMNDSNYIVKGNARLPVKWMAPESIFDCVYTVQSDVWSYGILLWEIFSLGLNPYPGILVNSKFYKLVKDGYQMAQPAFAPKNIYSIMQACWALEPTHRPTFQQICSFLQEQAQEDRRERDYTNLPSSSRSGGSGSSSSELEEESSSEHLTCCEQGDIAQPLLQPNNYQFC
For assay [19] the target is unchanged. The note with it: at 1 µM.
For assay [20], the target named is Tyrosine-protein kinase Fyn (Homo sapiens) (UniProt P06241). The settings on record: at 0.1 µM.
Tyrosine-protein kinase Fyn (Homo sapiens), sequence (P06241 2-537 limits assumed): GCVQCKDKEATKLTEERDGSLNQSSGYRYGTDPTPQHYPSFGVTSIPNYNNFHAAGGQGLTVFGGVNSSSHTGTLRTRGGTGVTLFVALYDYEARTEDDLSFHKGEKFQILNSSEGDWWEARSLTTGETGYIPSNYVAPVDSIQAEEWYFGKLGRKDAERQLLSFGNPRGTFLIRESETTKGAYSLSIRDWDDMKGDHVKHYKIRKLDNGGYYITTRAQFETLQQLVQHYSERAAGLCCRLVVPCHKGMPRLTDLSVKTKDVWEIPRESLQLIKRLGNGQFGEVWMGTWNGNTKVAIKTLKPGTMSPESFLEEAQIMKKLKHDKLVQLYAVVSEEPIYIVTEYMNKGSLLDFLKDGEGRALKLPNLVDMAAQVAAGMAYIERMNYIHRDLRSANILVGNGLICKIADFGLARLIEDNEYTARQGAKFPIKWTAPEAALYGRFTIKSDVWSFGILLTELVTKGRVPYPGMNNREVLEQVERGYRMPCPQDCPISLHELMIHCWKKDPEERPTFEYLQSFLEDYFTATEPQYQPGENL

The structures appear in SMILES notation.

In general, inhibition refers to the drop in the measured response relative to a control, in per cent.

Serine/threonine-protein kinase Nek6 (Homo sapiens), sequence (Q9HC98 whole entry): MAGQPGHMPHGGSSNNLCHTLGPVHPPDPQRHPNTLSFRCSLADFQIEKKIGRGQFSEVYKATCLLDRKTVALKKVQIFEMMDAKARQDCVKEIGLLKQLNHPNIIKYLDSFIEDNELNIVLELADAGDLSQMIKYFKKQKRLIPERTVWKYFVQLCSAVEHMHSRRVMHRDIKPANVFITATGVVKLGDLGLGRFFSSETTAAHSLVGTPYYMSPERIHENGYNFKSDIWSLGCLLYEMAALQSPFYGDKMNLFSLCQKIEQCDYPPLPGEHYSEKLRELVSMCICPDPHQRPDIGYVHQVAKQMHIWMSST
Serine/threonine-protein kinase Nek7 (Homo sapiens), sequence (Q8TDX7 whole entry, looked up): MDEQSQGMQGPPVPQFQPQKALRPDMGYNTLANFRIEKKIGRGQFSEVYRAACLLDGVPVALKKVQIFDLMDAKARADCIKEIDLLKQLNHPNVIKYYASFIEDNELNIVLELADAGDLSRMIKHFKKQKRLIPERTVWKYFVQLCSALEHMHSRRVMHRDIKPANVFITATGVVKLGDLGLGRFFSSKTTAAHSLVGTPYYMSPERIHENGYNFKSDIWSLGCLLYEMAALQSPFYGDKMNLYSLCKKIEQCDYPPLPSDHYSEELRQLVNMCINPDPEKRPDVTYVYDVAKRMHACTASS

Turning to `Cc1ccc(-c2cc3c(NC(=O)C4CC4)ncnc3o2)cc1`, the inhibition is 6.07% in assay [1]; 1.85% in assay [2]; 3.91% in [3]; 4.58% in assay [4]; 4.89% in [5]; 3.4% in assay [6]. For the same compound, the inhibition in assay [7] stood at 0.29%; in [8], 3.17%; in assay [9] it was 3.35%; in assay [10] it was 3.07%; in [11], 4.87%; in assay [12], 3.28%. For the same compound, the inhibition in assay [13] was 2.79%; in [14] it was 6.01%; in assay [15] it was 3.4%; in assay [16], 3.84%; in assay [17], 9.25%; in assay [18], 20.6%. The inhibition in [19] was determined as 66.9%; in assay [20], 6.5%.
For `O=C1Nc2ccccc2/C1=C1\CCc2cc(O)ccc21`, the inhibition in assay [1] is 20.3%; in assay [2], 3.11%; in assay [3], 4.37%; in assay [4], 7.09%; in assay [5], 5.47%; in assay [6], 1.9%. Further, the inhibition in [7] was 1.99%; in [8], 5.62%; in [9], 4.31%; in assay [10], 8.42%; in assay [11] it was 8.07%; in [12] it was 4.12%. The inhibition in assay [13] amounted to 4.17%; in assay [14], 12.1%; in [15], 70.6%; in [16], 7.22%; in assay [17] it was 24.6%; in assay [18], 17.3%. In addition, the inhibition in [19] was determined as 59.6%; in assay [20], 5.55%.

The values are drawn from ChEMBL document CHEMBL1961873, “Compounds: GSK PKIS; Assays: Nanosyn kinase panel” (2012).
